A selection: hits, their analogues and other compounds. The true share with any hit is near 9.4%.
Rab9 prom act = qHTS Assay for Rab9 Promoter Activators; Huh7 Rab9 promoter-luciferase reporter, luminescence, 24 h; 320,000 tested, 2.8% active; Potency, µM (highest dose often 9.22 µM), for the others: at the top dose activation, negative = inhibition, hits mostly activators; AID 485297, 2010; also: % of control where 0% means no effect; nearly all actives have a fitted effect of over 60% in size
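Rab9 promoter-driven luciferase in stably transfected Huh7 cells; 1500 cells/well rested 2 h, exposed to compound in DMSO for 24 h at 37 °C, 5% CO2. Luminescence read 10 min after adding luciferase reagent at ambient temperature.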
FLuc counter = qHTS profiling assay for firefly luciferase inhibitor/activator using purifed enzyme and Km concentrations of substrates (counterscreen for miR-21 project); purified FLuc, Km substrates, luminescence inhibition; 360,000 tested, 6.9% active; Potency, µM (titrated, usually from 57.5 µM), for the others: top-dose activity change, negative = inhibition, actives largely listed as inhibitors; AID 588342, 2011;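 also: plate controls were vehicle for no effect and reference inhibitor for full effect; nearly all actives have a fitted effect of over 55% in size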
Target sequence (P08659 whole entry, looked up): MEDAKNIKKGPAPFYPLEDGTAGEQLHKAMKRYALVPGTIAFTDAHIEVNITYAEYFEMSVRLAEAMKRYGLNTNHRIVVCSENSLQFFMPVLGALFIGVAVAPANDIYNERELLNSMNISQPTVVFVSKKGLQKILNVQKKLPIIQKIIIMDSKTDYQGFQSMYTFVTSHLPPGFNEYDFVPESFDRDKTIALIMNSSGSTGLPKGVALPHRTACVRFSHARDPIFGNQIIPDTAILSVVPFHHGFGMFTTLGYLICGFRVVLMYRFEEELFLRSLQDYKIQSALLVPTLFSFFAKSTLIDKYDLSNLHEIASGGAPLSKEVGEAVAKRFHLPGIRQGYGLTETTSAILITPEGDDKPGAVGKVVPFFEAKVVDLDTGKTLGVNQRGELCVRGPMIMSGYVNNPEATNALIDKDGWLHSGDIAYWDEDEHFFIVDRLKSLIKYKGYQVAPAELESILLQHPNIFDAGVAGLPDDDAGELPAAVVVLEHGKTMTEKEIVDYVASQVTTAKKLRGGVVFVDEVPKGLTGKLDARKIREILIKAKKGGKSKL
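Purified P. pyralis luciferase (10nM final) with 10uM D-luciferin and 10uM ATP (Km levels) in 50mM Tris acetate pH 7.5, 10mM Mg acetate, 0.01% Tween-20, 0.05% BSA; qHTS 6-point titration, ~60 µM downward; luminescence read.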
NPC1 prom act = qHTS Assay for NPC1 Promoter Activators; Huh7 NPC1 promoter luciferase reporter, 24 h; Potency, µM (titrated, usually from 9.22 µM), without a hit: top-dose activation, hits mostly activators; 320,000 tested, 2.4% active; AID 485313, 2010; also: % of control where 0% means no effect; nearly all actives have a fitted effect of over 60% in size
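Luminescence read-out of NPC1 promoter-driven luciferase in stably transfected Huh7 cells; compounds delivered in DMSO and left 24 h at 37C, 5% CO2, qHTS titration format.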
ELG1 DNA repair = qHTS screen for small molecules that inhibit ELG1-dependent DNA repair in human embryonic kidney (HEK293T) cells expressing luciferase-tagged ELG1; HEK293T ELG1-luciferase reporter, luminescence, 16 h; DNA damage induced by 5-fluorouridine; Potency, µM (top dose mostly 46.1 µM), without a hit: at the highest dose activity change, negative = inhibition, hits mostly inhibitors; 330,000 tested, 2.3% active; AID 504467, 2011; also: % is scaled to controls: 0 for no effect and ±100 for the full control effect; nearly all actives have a fitted effect of over 55% in size
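HEK293T cells expressing luciferase-tagged ELG1 (2,000/well) received 5-Fluorouridine plus compound or DMSO for 16 hr at 37 °C. Luciferase was read by ONE-Glo luminescence after 30 min at room temperature.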
SMN2 splice enh = qHTS Assay for Enhancers of SMN2 Splice Variant Expression | HEK293 SMN2-luciferase splicing reporter, luminescence, 30-36 h | Potency, µM (series often up to 46.1 µM), inactives show top-dose activity change, positive = activation, hits mostly activators | 210,000 tested, 2.8% active | AID 1458, 2008; also: % of control where 0% means no effect; nearly all actives have a fitted effect of over 55% in size
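HEK293 cells carry an SMN2 minigene-luciferase reporter in which exon 7 inclusion puts luciferase in frame. Cells were seeded at 2000 cells/well, attached for 10-12 hours, then exposed to compounds for 30-36 hours at 37C before ONE-Glo luminescence.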
ELG1 genotoxic = qHTS screen for small molecules that induce genotoxicity in human embryonic kidney (HEK293T) cells expressing luciferase-tagged ELG1. AID 504466, 2011. 330,000 tested, 1.3% active. Potency, µM (series often up to 46 µM), inactives show at the top dose activity change, positive = activation, hits mostly activators. HEK293T ELG1-luciferase reporter, luminescence, 16 h; also: % of control where 0% means no effect; nearly all actives have a fitted effect of over 60% in size
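Reporter readout depends on ELG1 protein level, which increases with genetic stress. After 16 hr compound exposure at 37 °C, luciferase activity was quantified using ONE-Glo.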
* marks the source's active call; other numbers are inactive results; ? = inconclusive; nt = no result given; [ ] = dose if it differs, or a comment. Calls follow the shape of the dose curve; as a rule, active = well fitted curve in the direction sought with a large enough effect; inconclusive = small, poorly fitted or top-dose-only effect, or another doubt; inactive = no such curve, though single readings can be large; an effect the other way counts as inactive or inconclusive. Potency is read from the fitted curve at half-maximal effect.

SMILES	Rab9 prom act	FLuc counter	NPC1 prom act	ELG1 DNA repair	SMN2 splice enh	ELG1 genotoxic
O=C(COc1cccc2ccccc12)N/N=C/C=C/c1ccccc1	-8.9%	0.1%	-1.3%	-1.8%	1.3%	3.5%
O=C(CCC(=O)c1cccs1)OCC(=O)c1ccc(F)cc1	nt	nt	nt	3.1%	nt	-1.1%
COc1cccc(C2=CC(c3ccc(OC)c(OC)c3OC)n3nnnc3N2)c1 (stereo unspecified)	16.2%	-12.7%	10.5%	?	nt	22.0%
O=C(Nc1nc2c(s1)CCCC2)c1ccc(Br)s1	0.501µM*	1.51µM*	2.82µM*	?	?	?
Cc1nc(-c2ccc(C(=O)N3CCCC3)cc2)cs1	2.82µM*	?	?	?	nt	-6.2%
COC(=O)c1cc(Cl)c(NC(=O)/C=C/c2ccc(OC)cc2)cc1OC	2.8%	3.6%	-8.0%	-6.7%	4.1%	8.0%
COc1ccccc1NS(=O)(=O)c1cccc(C(=O)N/N=C(\C)c2ccc3c(c2)OCCO3)c1	0.9%	15.1µM*	-0.7%	?	-9.4%	0.0%
Cc1cccc(NC(=O)c2oc3ccc(S(=O)(=O)N4CCC5(CC4)OCCO5)cc3c2C)c1C	nt	-7.2%	nt	nt	nt	nt
CCN(CC)S(=O)(=O)c1ccc(NC(=O)c2cc(=O)[nH]c3ccccc23)cc1	1.7%	-3.1%	-5.3%	?	2.4%	-0.3%
CCN=C(Nc1ccc2c(c1)OCO2)SC1CC(=O)N(c2ccc(OC)cc2)C1=O (stereo unspecified)	-1.6%	-1.8%	-4.5%	16.4µM*	-27.1%	-13.8%
O=C(CN1CCN(c2ccc(O)cc2)CC1)Nc1cc(S(=O)(=O)N2CCCCC2)ccc1Cl	0.7%	-10.0%	-8.2%	16.4µM*	-29.8%	-12.8%
CCc1cccc(NC(=O)C2CCN(C(=O)c3cnn(-c4ccccc4)c3-n3cccc3)CC2)c1	nt	?	nt	nt	-38.4%	nt
COc1ccc(-c2noc(-c3nnn(-c4cc(C)ccc4C)c3N)n2)cc1	nt	-6.5%	nt	nt	nt	nt
COC(=O)c1ccc(NC(=O)Cn2nnc3ccccc32)cc1	2.82µM*	4.26µM*	3.55µM*	?	12.6µM*	16.4µM*
COc1ccc(OC(=O)N2CCOCC2)cc1	12.3%	1.0%	3.5%	?	nt	6.1%
O=C(COC(=O)c1cc([N+](=O)[O-])ccc1N1CCOCC1)Nc1cccc(F)c1	-11.0%	2.6%	-4.0%	20.6µM*	nt	-6.4%
Nc1nonc1-n1nnc(C(=O)N/N=C/c2cccnc2)c1-c1cccs1	-5.1%	?	-11.9%	-0.6%	nt	-8.3%
O=C(Nc1nsc(-c2ccccc2)n1)c1ccc(F)cc1	2.24µM*	9.53µM*	3.55µM*	?	?	?
O=C(Nc1ccc(-c2csc(Nc3ccccc3)n2)cc1)c1cccc(C(F)(F)F)c1	-3.8%	-2.5%	-6.3%	?	nt	-6.9%
O=C(N/N=C\c1ccc(F)cc1)c1csnn1	22.4%	23.9µM*	24.1%	?	6.0%	?
N#Cc1cc(C(=O)c2ccccc2OCC(=O)Nc2ccccc2Cl)cn(C2CCCCC2)c1=O	-1.2%	1.6%	-3.2%	?	-8.8%	-2.6%
COc1ccc2c(c1)c(=O)oc1c(C)c(OCc3cc(C(=O)O)oc3C)ccc12	11.6%	10.7µM*	-0.8%	9.6%	0.9%	?
c1ccc2cc(-c3cc4ccccn4c3)ccc2c1	3.16µM*	0.849µM*	3.16µM*	?	11.2µM*	3.66µM*
O=C(CC(Nc1ccc(F)cc1)C(=O)O)c1ccccc1 (stereo unspecified)	1.26µM*	1.07µM*	1.12µM*	?	12.6µM*	1.03µM*
COc1cccc(NC(=O)COC(=O)c2ccc3c(c2)OCO3)c1	0.2%	-13.9%	-1.2%	3.9%	nt	1.4%
SMILES	Rab9 prom act	FLuc counter	NPC1 prom act	ELG1 DNA repair	SMN2 splice enh	ELG1 genotoxic
CC(C)(C)OC(=O)NCCCC[C@H](NC(=O)c1[nH]cnc1C(=O)Nc1ccc(CNC(=O)OC(C)(C)C)cc1)C(=O)OC(C)(C)C	-10.4%	-0.1%	-12.8%	?	nt	-10.1%
CCN(CC)C(=O)Cn1ncc2c([nH]c3ccc(C)cc32)c1=O	nt	0.1%	nt	nt	nt	nt
COc1c(C)cc(C(=O)C2CCCN(C(=O)CCc3scnc3C)C2)cc1C (stereo unspecified)	-31.4%	-1.5%	-5.2%	11.6µM*	nt	-8.9%
Cc1ccc(N2NC(=O)/C(=C/c3ccc(-c4ccc(Cl)c(C(=O)O)c4)o3)C2=O)cc1C	0.3%	16.9µM*	-5.5%	9.9%	nt	-0.1%
CC1(C)Cc2c(sc(NC(=O)c3ccc(Br)o3)c2C#N)CO1	3.55µM*	2.39µM*	2.51µM*	?	12.6µM*	21.6%
COc1ccc(/C=N/Nc2cc(OC)ncn2)cc1	1µM*	0.953µM*	3.55µM*	?	nt	1.84µM*
COc1ccccc1NC(=O)CSc1nnc(NC(=O)C2CC2)s1	2.1%	?	-1.9%	-26.7%	nt	3.3%
O=C(O)c1ccccc1C(=O)Nc1ccc(Br)c2cccnc12	2.9%	23.9µM*	-0.9%	10.7%	2.0%	5.6%
COc1cccc2cc(C(=O)NCC3CCCO3)c(=O)oc12 (stereo unspecified)	3.5%	?	-1.7%	?	-23.8%	?
COc1ccc([C@H]2[C@H](C(=O)C(C)(C)C)N3N=Cc4ccccc4C3C23C(=O)OC(C)(C)OC3=O)cc1 (stereo partly specified)	0.8%	-9.3%	-0.6%	12.5%	14.1µM*	-0.7%
Cc1cccc(NC(=O)CSc2nc3c(sc4ccccc43)c(=O)n2CCCC(=O)NC2CCCC2)c1	nt	0.3%	nt	nt	1.1%	nt
O=C(Nc1cccc(-c2cnc3ccccc3n2)c1)c1ccc(Cl)cc1	11.6%	-10.1%	6.3%	14.4%	7.1%	8.4%
C=CCn1c(SCc2csc(-c3ccc(C)cc3)n2)nnc1-c1ccccc1OC	2.4%	21.3µM*	-0.9%	-4.4%	nt	-4.7%
O=C(O)c1ccc2c(c1)C(=O)N(Cc1ccco1)C2=O	-2.4%	6.2%	-5.8%	-10.5%	nt	-2.3%
CCC(=O)N1CCc2cc(Br)cc(S(=O)(=O)CCC(=O)Nc3ccc(Cl)cc3)c21	nt	3.9%	nt	nt	12.8%	nt
BrC(=C\c1ccccc1)/C=N/Nc1ccc2nncn2n1	-2.1%	13.5µM*	1.3%	?	nt	5.6%
CCc1ccc2nc(NC(=O)CCCc3cccs3)sc2c1	?	?	14.9%	?	2.4%	?
CC(C)c1ccc(/C=N/NC(=O)C2CCCC2)cc1	2.51µM*	12µM*	2µM*	?	nt	5.8µM*
CCN(CC)c1ccc(/C=N/n2nnnc2N)c(O)c1	18.4%	?	20.4%	28.1%	?	18.7%
Cc1cc(C)c(Cn2c(=O)n(CCCCCC(=O)NCc3ccc4c(c3)OCO4)c(=O)c3sccc32)c(C)c1	nt	6.5%	nt	nt	-4.6%	nt
CCc1nc(Cl)c(C#N)c2c1CCCC2	2.8%	0.9%	-3.4%	13µM*	-3.2%	-6.1%
CCN(CC)S(=O)(=O)c1ccc(N2CCOCC2)c(NC(=O)CC(C)(C)C)c1	7.1%	-2.1%	8.6%	8.0%	nt	-2.6%
O=C(c1ccc(CS(=O)c2ccccc2Cl)o1)N1CCN(c2cccc(C(F)(F)F)c2)CC1 (stereo unspecified)	nt	4.1%	nt	nt	nt	nt
Cc1cc(=O)oc2cc(NC(=S)NNC(=O)c3c(Cl)cnn3C)ccc12	0.891µM*	1.51µM*	0.447µM*	?	nt	?

From PubChem BioAssay
